Laboratory results reported in PubChem BioAssay (NCI).
Compounds without any hit were thinned out: in the full panel of roughly 83,000, 20% have a hit.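 Negative percent growth values reflect cell death: -40 means 40% of the cells present at the start died, and -100 means all died.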 Unmarked numbers belong to inactive results. Activity calls are given as the source filed them. Rule for the calls: active = growth percent below 10; inactive = the rest.

Assays:
Assay in all cases: NCI-60 one-dose screen, 48 h (100 = growth as untreated, 0 = no growth, -100 = all killed)
Details in all cases: 10 µM unless noted
[1] = test system: T-47D breast
[2] = test system: BT-549 breast
[3] = test system: MDA-MB-435 melanoma
[4] = test system: SW-620 colon
[5] = test system: MCF7 breast
[6] = test system: HCT-116 colon
[7] = test system: HCC-2998 colon
[8] = test system: KM12 colon

| SMILES | growth [1] | growth [2] | growth [3] | growth [4] | growth [5] | growth [6] | growth [7] | growth [8] |
| --- | --- | --- | --- | --- | --- | --- | --- | --- |
| Cc1cccc(NCc2cn(-c3ccc(C(=O)O)cc3)nc2-c2ccc(C(=O)O)cc2)n1 | 100% | 104% | 101% | 99.9% | 97.4% | 107% | 112% | 102% |
| Cc1ccc2nc(NC(=O)CSc3nc(Cl)c(C#N)c(-c4ccccc4)n3)sc2c1 | 89.1% | 103% | 98.8% | 103% | 91.7% | 102% | 108% | 110% |
| COc1ccc(C(Cc2ccccc2)NCCN2CCOCC2)cc1 (stereo unspecified) | 85.4% | 82.1% | 105% | 107% | 89.2% | 95.9% | 86.6% | 104% |
| O=C(N/N=C/[C@H](O)[C@H](O)[C@H](O)CO)c1ccc(NC(=O)c2cccnc2)cc1 | 99.2% | 102% | 103% | 103% | 92% | 105% | 110% | 103% |
| C#C[C@]1(O)CC[C@H]2[C@@H]3CC=C4c5sc(Nc6cc(F)ccc6F)nc5CC[C@]4(C)[C@H]3CC[C@@]21C | -16.6% (active) | 12.3% | -28.2% (active) | -61.1% (active) | -23.8% (active) | -44.2% (active) | -78.8% (active) | -41.2% (active) |
| COc1ccc2c(c1)C(C)Cc1c(ncnc1-n1c(C)nc3ccccc31)N2C (stereo unspecified) | 36.6% | 51.7% | -30.7% (active) | 12% | 15.4% | 36.3% | 41.3% | 28.7% |
| CCc1ccc(Oc2c(-c3ccc(OCCc4cccc(C(F)(F)F)c4)cc3O)n[nH]c2C(F)(F)F)cc1 | 6.59% (active) | 86.5% | 27.1% | 14.7% | 27.8% | 0% (active) | 89.4% | 46.4% |
| COc1cc(C2CC(c3cccc(Br)c3)=NN2C(C)=O)cc(OC)c1OC (stereo unspecified) | 69.7% | -8.75% (active) | -51.2% (active) | 24.8% | 22.8% | 17.2% | -31% (active) | 16.9% |
| O=c1c2cc(F)ccc2sc2c(N3CCNCC3)nc3ccccc3c12 | 27.9% | 90.8% | -87.1% (active) | -87.1% (active) | -74.1% (active) | -46.3% (active) | -92.1% (active) | -82.4% (active) |
| Cc1ccc(C(=O)N/N=C/c2cccc(Oc3ccccc3)c2)cn1 | 66.3% | 38.1% | -48% (active) | 29.3% | 37.2% | 32.8% | 55.4% | 22.8% |
| Cc1cc2[nH]c(=O)c3c4ncccc4cn3c2cc1C | 56.5% | 105% | 11.1% | -26.9% (active) | 11.6% | -77.1% (active) | 13.7% | 25.1% |
| CCc1ccc2nc(NC(=O)Cc3csc(NC(=O)c4ccco4)n3)sc2c1 | 55.1% | 57.4% | 90.6% | 101% | 18.3% | 78% | 101% | 78.6% |
| C=C(C)C1CCC2(C)OC2C1 (stereo unspecified) | 117% | 99.3% | 98.2% | 110% | 105% | 109% | 114% | 115% |
| CN1CCN(Cc2ccc(NC(=O)c3cncc(C#Cc4cnccc4C#N)c3)cc2C(F)(F)F)CC1 | 93.5% | 76.5% | 42% | 50.7% | 42.5% | 24% | 50.8% | 22.3% |
| CCOC(=O)Cn1c(C)c(/C=N/NC(=O)c2cc3c(ccc4ccccc43)o2)c2ccccc21 | 58.7% | 35.3% | -11.4% (active) | 30.4% | 17% | 8.16% (active) | 31.3% | 15.6% |
| COc1cc2cc(Oc3ccc(NC(=O)Nc4ccc(F)c(C(F)(F)F)c4)cc3)c(C)nc2cc1OCCN1CCOCC1 | 21.8% | 40.3% | 16.5% | 15.5% | 3.62% (active) | 9.66% (active) | 44.9% | 11.2% |
| O=C(O)CCC(=O)Nc1nnc(-c2ccccc2)s1 | 94.3% | 102% | 100% | 108% | 79.9% | 103% | 102% | 103% |
| C/C(=C(/c1ccccc1)c1ccc(N2C(=O)c3cccc4c(N5CCN(C)CC5)ccc(c34)C2=O)cc1)c1ccccc1 | 65.3% | 99.6% | 88.2% | 80.2% | 59% | 49.4% | 99.8% | 79.8% |
| COc1ccc(-c2cc(-c3cc(OC)c(OC)c(OC)c3)nc(N3CCOCC3)c2C#N)cc1 | 46.7% | 128% | 74.5% | 67.3% | 74.4% | 72.1% | 35% | 71.9% |
| NCCCNc1nc2ccccc2c2c(=O)c3cc(F)cc(F)c3sc12 | 92.7% | 93.4% | -91.2% (active) | -75.6% (active) | 75.5% | 53.2% | 75.3% | 79.1% |
| CNc1nc2c(s1)C(c1cccc(F)c1)CC(=O)N2 (stereo unspecified) | 94.8% | 94.5% | 99.9% | 102% | 95.2% | 99.8% | 104% | 101% |
| CCN(CC)CCNC(=O)c1cn2ncnc(Oc3ccc(NC(=O)Nc4ccc(Cl)c(C(F)(F)F)c4)cc3)c2c1C | -64.3% (active) | -32.5% (active) | -81.4% (active) | -85.6% (active) | -84.4% (active) | -95.3% (active) | -95.8% (active) | -80.4% (active) |
| c1ccc(CO[C@H]2CO[C@H]3[C@@H]2OC[C@@H]3Oc2ccc(Nc3ncnc4ccsc34)cc2)cc1 | 38.9% | 68.9% | 83.9% | 87.6% | 64.9% | 68.9% | 104% | 86.2% |
| Cc1nc2nc(SCC(=O)O)[nH]c2c(=O)[nH]1 | 96.7% | 97.2% | 107% | 98.5% | 93.2% | 104% | 101% | 105% |
| CCCCCCN1C(=O)/C(=c2\sc3n(c2=O)C2C(NN=3)N(CC)C(=O)N2CC)c2ccccc21 (stereo unspecified) | 16.2% | 41.3% | -49.2% (active) | -38.3% (active) | -10.4% (active) | -37.3% (active) | 83.5% | 16.6% |
| O=C(O)c1cn(C2CC2)c2cc(N3CCN(C(=O)Nc4nc(-c5ccccc5)cs4)CC3)c(F)cc2c1=O | 23.2% | 10.3% | 21% | 29.4% | 7.78% (active) | 17.5% | 34.4% | 13.8% |
| NCCCNc1nc2ccccc2c2c(=O)c3cccc(F)c3sc12 | 60.3% | 91.2% | 16.5% | -62.5% (active) | 19.9% | -72.5% (active) | -46% (active) | 4% (active) |
